Shown are actives, neighbours in structure and some others; about 28% of the full set was active somewhere.
CYP2C9 inhib = blocks human cytochrome P450 2C9 | P11712 | CYP2C9 Supersomes, luciferin-H conversion, luminescence | inhibition, % at 5 µM | 20% of 96,000 active | AID 777;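 active means blocking of liver enzyme CYP2C9 beyond about 50% at 5 µM, limit read from the data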
CYP2C9 act = CYP2C9 (human) activation; P11712; recombinant CYP2C9, luciferin-H conversion, luminescence; active compounds read high; factor 1 = untreated enzyme, 0 = blocked; activation factor at 5 µM; 1.4% of 96,000 active;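 active means activation factor of 2 or more for CYP2C9 at a 5 µM dose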;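 further: 0 = sulfaphenazole-blocked wells and 1 = vehicle-only wells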
Mac1 fbg inh = inhibitors of human CD11b/CD18 binding to fibrinogen; P05107+P11215; 0.54% of 93,000 active; K562 CD11b/CD18 adhesion to fibrinogen, ATPlite luminescence; Mn2+ added to activate the integrin; inhibition, % at 10 µM;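 active means primary inhibition of 50% or more at 10 µM, then 40% or more on retest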
CYP2C19 inhib = inhibitors of human CYP2C19. CYP2C19 Supersomes, luciferin-H EGE luminescence, 30 min. inhibition, % at 5 µM. 21% of 96,000 active. AID 778;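 active means CYP2C19 inhibition above a set limit at 5 µM in the primary screen, cut at about 50% in these data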;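 further: plate controls were negative control wells for no effect and 2.5 mM tranylcypromine positive control for full effect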
Target sequence (P33261 whole entry, looked up): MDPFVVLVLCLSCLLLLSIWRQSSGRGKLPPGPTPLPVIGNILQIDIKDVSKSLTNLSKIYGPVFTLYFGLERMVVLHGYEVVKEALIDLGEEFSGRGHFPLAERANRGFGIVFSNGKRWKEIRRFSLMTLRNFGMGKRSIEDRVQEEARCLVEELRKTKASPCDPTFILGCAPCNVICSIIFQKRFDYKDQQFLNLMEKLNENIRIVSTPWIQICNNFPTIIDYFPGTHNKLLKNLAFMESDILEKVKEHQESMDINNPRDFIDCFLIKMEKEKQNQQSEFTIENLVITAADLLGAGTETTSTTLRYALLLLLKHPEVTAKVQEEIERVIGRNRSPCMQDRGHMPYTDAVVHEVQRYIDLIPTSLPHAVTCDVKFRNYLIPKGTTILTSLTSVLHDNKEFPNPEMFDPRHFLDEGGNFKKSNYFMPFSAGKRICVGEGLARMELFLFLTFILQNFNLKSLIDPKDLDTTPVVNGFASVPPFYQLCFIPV
CYP2C19 act = cytochrome P450 2C19 (human) activation; recombinant CYP2C19, luciferin-H EGE luminescence; active compounds read high; 0 = fully inhibited enzyme, 1 = untreated enzyme; activation factor at 5 µM; 96,000 tested, under 10 active; AID 1025;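 active means activation factor of at least 2 at 5 µM in the primary screen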;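 further: 0 = wells with 2.5 mM tranylcypromine and 1 = vehicle-only wells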
CD11b adhes enh = increases human CD11b/CD18 adhesion to fibrinogen; P05107+P11215; K562 CD11b/CD18 adhesion to fibrinogen, ATPlite luminescence; activation, % at 10 µM; 0.07% of 93,000 active; AID 1499;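 active means 10 µM primary screen giving 50% or more activity, confirmed by 40% or more on retest at that dose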
Numbers without * were called inactive; . = not tested or not shown.

SMILES	CYP2C9 inhib	CYP2C9 act	Mac1 fbg inh	CYP2C19 inhib	CYP2C19 act	CD11b adhes enh
Cc1ccc(C2/C(=C(/O)c3ccc(Br)cc3)C(=O)C(=O)N2Cc2ccco2)o1 (configuration not stated)	72*	0.3	.	-13	1.1	.
CN1CCCc2cc3c(C(F)(F)F)cc(=O)oc3nc21	10	0.9	-5	14	0.9	2
Cc1ccc(S(=O)(=O)N2CCC(C(=O)N3CCC[C@H]3C(=O)NCc3ccco3)CC2)cc1	-5	1.1	-18	1	1	0
Cc1cc(C)cc(-n2nnnc2SCC(=O)Nc2nc(-c3ccc(Cl)cc3)cs2)c1	-59	1.6	1	4	1	11
CC(=O)Nc1cc(S(=O)(=O)Nc2ccccc2C)c(C)cc1C	-32	1.3	.	51*	0.5	.
Cc1ccc(C(=O)/C=C/Nc2cccc(O)c2)cc1	-72	1.7	91*	25	0.8	-11
CCN(CC)S(=O)(=O)c1cccc(C(=O)NC(C(=O)Nc2nnc(C)s2)C(C)C)c1 (configuration not stated)	78*	0.2	-8	43	0.6	1
CC1=C(C(=O)OCc2ccccc2)C(c2ccc(C)o2)C2=C(CCCC2=O)N1 (configuration not stated)	70*	0.3	3	69*	0.3	0
O=C(CC1N=C2c3ccccc3N=C(SCc3ccc(F)cc3)N2C1=O)NCc1ccco1 (configuration not stated)	32	0.7	-30	12	0.9	4
COc1ccc(-n2nnnc2SCC(=O)NCc2ccco2)cc1OC	-124	2.2*	-1	19	0.8	-1
Cc1cc(S(=O)(=O)NCCCN2CCOCC2)ccc1F	-7	1.1	.	29	0.7	.
O=C(CSc1nc2ccccc2o1)Nc1ccc(N2CCOCC2)c(Cl)c1	89*	0.1	101	73*	0.3	-8
COc1ccc(/C=C/C(=O)OC(C)CN2CCOCC2)cc1 (configuration not stated)	14	0.9	6	-4	1	1
O=C(CSc1nc2ccccc2o1)Nc1nc(-c2ccccc2)c(-c2ccccc2)s1	.	.	17	.	.	9
O=C(Nc1ccc(Cl)c(-c2nc3ccccc3[nH]2)c1)c1cccnc1	83*	0.2	-15	60*	0.4	1
Cc1ccc(C(=O)Nc2ccon2)cc1S(=O)(=O)N1CCOCC1	2	1	18	-7	1.1	-5
O=C(CCC1N=C2c3ccccc3N=C(SCc3ccc(F)cc3)N2C1=O)NCc1ccco1 (configuration not stated)	65*	0.4	14	28	0.7	0
CCOC(=O)N1CCC(NC(=O)CCc2c(C)nc3ncnn3c2C)CC1	24	0.8	.	3	1	.
Cc1ccc(C(=O)COc2ccccc2N2C(=O)c3ccccc3C2=O)cc1	.	.	8	.	.	0
Cc1ccc(OCCSc2ncnc3sc(C)c(C)c23)cc1C	4	1	-22	11	0.9	-1
O=C(Nc1ccc(Cl)cc1)[C@@H]1[C@@H]2C(=O)N(c3ccc(Cl)cc3)C(=O)[C@@H]2[C@H]2C=CC=NN21	59*	0.4	4	-10	1.1	-3
CCOc1ncccc1C(=O)OCC(=O)Nc1ncc(C(F)(F)F)cc1Cl	26	0.7	-9	62*	0.4	-2
Cc1nc(NCc2ccccn2)c2ccccc2n1	-4	1	37	0	1	2
COc1cc(NC(=O)CSCC(=O)Nc2cccc(C(F)(F)F)c2)c(Cl)cc1Cl	50*	0.5	35	31	0.7	-3
CC(CCCC(C)(C)O)NCCO (configuration not stated)	4	1	-6	2	1	-8
CCCOC(=O)Nc1nnc(CCC)s1	10	0.9	14	5	1	-2
CN(C(=O)CSc1nc(-c2ccccc2)cn1N)C(c1ccccc1)c1ccccc1	76*	0.2	8	24	0.8	-1
COc1cc(S(=O)(=O)Nc2cccc(C)c2)ccc1NC(=O)c1ccncc1	.	.	15	.	.	-4

From PubChem BioAssay
